For 35 compounds, Potency and activity change, positive = activation results are on record in PubChem BioAssay (Tox21).

“And” between values parts separate entries of the source, which are not always exact repeats. Equal values may be shown once. A number with no mark means an inactive call. Results filed as inconclusive are left out. Where a call stands in place of a potency, no number is given. The source made the active and inactive calls. Unless noted, calls follow the shape of the dose curve; as a rule, active = well fitted curve in the direction sought with a large enough effect in the repeat runs; inconclusive = weak or mixed curves; inactive = no such curve, though single readings can be large; an effect the other way counts as inactive or inconclusive.

The nature of the first experiment: qHTS assay to identify small molecule agonists of H2AX - cell viability counter screen (AID 1224847; calls by dose curve; also: top concentration of the series differs between compounds; nearly all actives have a fitted effect of over 30% in size). To be noted: CHO-K1 viability, CellTiter-Glo luminescence, 3 h; series mostly up to 154 µM. The method in brief: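 Read-out: CellTiter-Glo luminescence, 30 min RT. Cells: wild-type CHO-K1, 1000/well, 10% FBS, plated overnight at 37C. Treatment: 15 concentrations, 3 hr, 37C, 0.76% DMSO.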
For `Cc1ncc(C[n+]2csc(CCO)c2C)c(N)n1`, the Potency result was “inactive”.
The same measure, in the same setting: in the case of `COP(=O)(OC)OC(Br)C(Cl)(Cl)Br` (centres undefined) it was “inactive”; in that of `C=C(C)C(=O)OCCCCOC(=O)C(=C)C`, “inactive”.
Still for that read-out and setting: in the case of `C=CCc1ccc(OC(=O)Cc2ccccc2)c(OC)c1` it was “inactive”.

A short description of a further experiment: qHTS assay to identify small molecule antagonists of the estrogen related receptor (ERR) signaling pathway from Tox21 library (AID 1224848). Also: nearly all actives have a fitted effect of over 50% in size. Also: potency is read from the fitted curve at half-maximal effect. To be noted: ERR reporter cell line, luciferase antagonist mode, 18 h; series mostly up to 92.4 µM. The method in brief: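 First, 2,000 ERR cells per well were plated and held 6 h at 37 C/5% CO2. Next, compounds in DMSO were pinned in and left 18 h at 37 C. Finally, ONE-Glo was added and luminescence read after 30 min at room temperature.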
On the technique in general: qHTS replaces the single test concentration by a dilution series.
With `O=[N+]([O-])/C=C/c1ccccc1`, the Potency is 22 µM (active).
`O=S(=O)(c1ccccc1)c1ccccc1`: the Potency entry is “inactive”.
Same read-out and setting: in the case of `O=C(O)COc1cc(Cl)c(Cl)cc1Cl` it was “inactive”.
Still for that read-out and setting: in the case of `O=C(O)c1ccc(=O)[nH]c1` it was “inactive”; in that of `CCC[N+](CCC)(CCC)CCC`, “inactive”; in that of `CCCCCCCCn1sccc1=O`, 17.3 µM (active) and 9.05 µM (active).
As to `C[Si](Cn1cncn1)(c1ccc(F)cc1)c1ccc(F)cc1`, the Potency was 28.2 µM (active) and 30.6 µM (active).
On the same count and under the same terms, in the case of `CC(C)(C)NCC(O)c1ccccc1Cl` (centres undefined) it was “inactive”.
The same measure, in the same setting: for `C=CCc1ccccc1O` the value was “inactive”.
On to `O=C(NCNC(=O)NC1C(=O)NC(=O)N1CO)NC1C(=O)NC(=O)N1CO` (centres undefined), for which the Potency entry was “inactive”.
On the same count and under the same terms, in the case of `C=C(C)C(=O)OCCCCOC(=O)C(=C)C` it was “inactive”.

Another experiment can be described thus: qHTS assay to identify small molecule agonists of the estrogen related receptor (ERR) signaling pathway from Tox21 library (AID 1224849; calls by dose curve; also: nearly all actives have a fitted effect of over 15% in size). To be noted: ERR reporter cell line, ONE-Glo luciferase, 18 h; at 92.4 µM (top of the series). A digest of the protocol: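 Luminescence readout (ONE-Glo, 30 min RT) after 18 h compound exposure at 37 C of NTP-supplied ERR reporter cells; cells were plated 6 h before compound addition by pin tool.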
With `O=[N+]([O-])/C=C/c1ccccc1`, the activity change, positive = activation was -76.3% and -54.1%.
The same measure, in the same setting: in the case of `Clc1ccccc1` it was 5.28%.
Consider `O=C(O)COc1cc(Cl)c(Cl)cc1Cl`, for which the activity change, positive = activation is -7.72% and -14.1%.
The same measure, in the same setting: in the case of `CCC[N+](CCC)(CCC)CCC` it was -9.29%.
Still for that read-out and setting: for `CCCCCCCCn1sccc1=O` the value was -82.6% and -70%.
Turning to `Cc1nc2ccccc2c(=O)n1-c1ccccc1Cl`, the activity change, positive = activation is -29.9%.
Same read-out and setting: for `CC1(C)[C@H](C(=O)O[C@H](C#N)c2cccc(Oc3ccccc3)c2)[C@@H]1C=C(Br)Br` the value was -23.2% and -24.2%; for `C[Si](Cn1cncn1)(c1ccc(F)cc1)c1ccc(F)cc1`, -66.3% and -52.8%.
On to `C=CCc1ccccc1O`, for which the activity change, positive = activation is 0.524%.
Same read-out and setting: in the case of `O=C(NCNC(=O)NC1C(=O)NC(=O)N1CO)NC1C(=O)NC(=O)N1CO` (centres undefined) it was 3.53%; in that of `C=C(C)C(=O)OCCCCOC(=O)C(=C)C`, 2.2%.

A further experiment is described as follows: qHTS RealTime-Glo MT Cell Viability Assay in HepG2 cells - 24 hour (AID 1224867). Also: nearly all actives have a fitted effect of over 50% in size. To be noted: RealTime-Glo luminescence; series mostly up to 76.8 µM. A digest of the protocol:
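qHTS, HepG2, 600 cells/well, RealTime-Glo (NanoLuc + prosubstrate) added with cells; 5 h preincubation; DMSO compound addition; 37 C; luminescence at 0/8/16/24/32/40 h.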
In the case of `CN1C(=O)CN=C(c2ccccc2)c2cc([N+](=O)[O-])ccc21`, the Potency result was “inactive”.
On the same count and under the same terms, in the case of `O=C(O)CCCOc1ccc(Cl)cc1Cl` it was “inactive”; in that of `COc1ccc2c(c1OC)C(=O)O[C@H]2[C@@H]1c2cc3c(cc2CCN1C)OCO3`, “inactive”.
The same measure, in the same setting: in the case of `CNC(=O)Oc1cccc(N=CN(C)C)c1` it was “inactive”; in that of `OCCCl`, “inactive”.
Same read-out and setting: for `Clc1ccc2ccccc2c1` the value was “inactive”; for `O=C(NC(=O)c1cc(F)c(F)cc1Cl)Nc1cc(F)ccc1N1CCC(C(=O)O)CC1`, “inactive”.
In the case of `Clc1ccccc1`, the Potency result is “inactive”.
Regarding `O=C(O)COc1cc(Cl)c(Cl)cc1Cl`, the Potency entry was “inactive”.
On the same count and under the same terms, in the case of `SCc1ccccc1` it was “inactive”; in that of `CC(C)[C@@H](C(=O)O[C@@H](C#N)c1cccc(Oc2ccccc2)c1)c1ccc(Cl)cc1`, “inactive”; in that of `O=C(O)C(O)C(O)C(=O)O` (centres undefined), “inactive”.
As for `Cc1cnc(C2=NC(C)(C(C)C)C(=O)N2)c(C(=O)O)c1` (centres undefined), the Potency result was “inactive”.
On the same count and under the same terms, in the case of `Cc1nc2ccccc2c(=O)n1-c1ccccc1Cl` it was “inactive”; in that of `C[N+]1(CCC(C(N)=O)(c2ccccc2)c2ccccc2)CCCCC1`, “inactive”; in that of `CCCCC(CC)COC(=O)c1c(Br)c(Br)c(Br)c(Br)c1C(=O)OCC(CC)CCCC` (centres undefined), “inactive”.
`Cc1ccccc1`: the Potency result was “inactive”.
As to `CCCC1CCCCN1` (centres undefined), the Potency entry is “inactive”.
Same read-out and setting: for `CCCC[P+](CC)(CCCC)CCCC` (tested in a mixture with another compound) the value was “inactive”; for `C[Si](Cn1cncn1)(c1ccc(F)cc1)c1ccc(F)cc1`, “inactive”; for `CCOP(=O)(O)C(N)=O`, “inactive”.
Same read-out and setting: in the case of `C[C@]12C=CC3=C4CCC(=O)C=C4CC[C@H]3[C@@H]1CC[C@@H]2O` it was “inactive”.
Still for that read-out and setting: in the case of `C=CCc1ccccc1O` it was “inactive”; in that of `O=C(NCNC(=O)NC1C(=O)NC(=O)N1CO)NC1C(=O)NC(=O)N1CO` (centres undefined), “inactive”.
Turning to `Cc1ncc(C[n+]2csc(CCO)c2C)c(N)n1`, the Potency result is “inactive”.
Still for that read-out and setting: in the case of `COP(=O)(OC)OC(Br)C(Cl)(Cl)Br` (centres undefined) it was “inactive”.
The same measure, in the same setting: for `C=C(C)C(=O)OCCCCOC(=O)C(=C)C` the value was “inactive”; for `C=CCc1ccc(OC(=O)Cc2ccccc2)c(OC)c1`, “inactive”.
